Bioassay records: PubChem BioAssay, several laboratories
Compounds with a hit are over-represented: about 2% of the library has one in this group of screens.
EP2 modulator = modulates human prostaglandin E2 receptor EP2 signaling; P43116; EP2-expressing cells, cAMP HTRF FRET, PGE2 co-stimulation; induction, % at 25 µM; hit rate 0.83% among 260,000; AID 940;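 active means compounds whose cAMP rise, as percent of the full-agonist control response, exceeds 60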;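 further: rat C6 glioma line stably carrying human EP2 under a CMV promoter; the protocol text gives 20 µM as final concentration; 100% = response of wells given 1 µM PGE2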
CHT inh = inhibitors of human choline transporter CHT; CHT-expressing cells, membrane potential dye, choline response; active compounds read low; B-score at 10 µM; hit rate 0.86% among 310,000;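 active means B-score over 3 SD under the library average, and starting fluorescence ratio not unusually high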;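 further: choline stimulus applied at its EC90 after an EC20 pre-addition; B-score computed on integrated fluorescence ratio after choline addition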
Target sequence (Q9GZV3 whole entry, looked up): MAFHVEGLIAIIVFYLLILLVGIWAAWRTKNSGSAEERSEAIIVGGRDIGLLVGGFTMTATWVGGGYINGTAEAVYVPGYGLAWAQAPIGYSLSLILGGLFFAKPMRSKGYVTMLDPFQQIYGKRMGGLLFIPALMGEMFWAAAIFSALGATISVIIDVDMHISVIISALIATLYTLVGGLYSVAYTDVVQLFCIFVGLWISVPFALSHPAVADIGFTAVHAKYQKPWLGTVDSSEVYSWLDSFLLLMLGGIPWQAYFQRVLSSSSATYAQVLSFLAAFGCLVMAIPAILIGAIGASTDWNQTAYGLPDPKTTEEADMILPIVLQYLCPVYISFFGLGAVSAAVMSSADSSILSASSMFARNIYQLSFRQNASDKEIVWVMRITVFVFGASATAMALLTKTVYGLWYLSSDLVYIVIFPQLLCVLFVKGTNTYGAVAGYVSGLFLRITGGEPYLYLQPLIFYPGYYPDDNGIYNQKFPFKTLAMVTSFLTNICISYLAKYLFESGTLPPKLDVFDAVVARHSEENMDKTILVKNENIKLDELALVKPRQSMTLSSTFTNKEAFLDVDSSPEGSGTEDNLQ
CHT PAM = human CHT allosteric activation | Q9GZV3 | CHT-expressing cells, membrane potential dye, choline EC20; active compounds read high; LV-AA mutant CHT in HEK293 cells | hit rate 0.49% among 310,000 | B-score at 10 µM | AID 488977;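 active means initial fluorescence not abnormally high and integrated response B-score, plate-corrected, over 3 SD above library mean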
EP2 antag = blocks the human prostaglandin E2 receptor EP2; P43116; C6 glioma cells expressing human EP2, cAMP TR-FRET; cells stimulated with saturating PGE2; inhibition, % at 25 µM; hit rate 0.52% among 260,000;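 active means percent inhibition above 40 after rounding to a whole number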;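 further: rat C6 glioma host cells with rolipram phosphodiesterase inhibitor present; the protocol text gives 20 µM as final concentration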
CHT block conf = human CHT inhibition, confirmatory screen | shares compounds with CHT inh | CHT-expressing cells, choline membrane potential dye; LV-to-AA substituted CHT, HEK293 cells | CHT activity remaining % of control (active compounds read low), % at 10 µM | hit rate 70% among 2,400 | AID 493221;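 active means choline transporter activity left, mean of duplicates at 10 µM, below buffer-only control mean minus 3 SD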;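 further: depolarization triggered by choline at its EC90 following an EC20 pre-addition; 0% = hemicholinium-3 full block and 100% = buffer-only control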
HEK293 MPD ctr = counter-screen for CHT inhibitors: effect in parental HEK293 cells; shares compounds with CHT inh; membrane potential dye, choline response; active = decrease or increase beyond buffer ±3SD; membrane potential ratio readout (active if shifted either direction beyond buffer ±3SD; no single direction) at 10 µM; hit rate 4% among 2,400; AID 493222;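 further: parental cells lack the transporter so any hit is non-specific; ratio is peak minus trough fluorescence over baseline after EC90 choline challenge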
* marks the source's active call; other numbers are inactive results; i = inactive; . = no result given.

SMILES | EP2 modulator | CHT inh | CHT PAM | EP2 antag | CHT block conf | HEK293 MPD ctr
COCCSc1nnc(NC(=O)c2ccccc2F)s1 | -2 | . | . | 8 | . | .
C=CCn1c(SCc2ccccc2C#N)nnc1-c1ccccc1O | 25 | -6.3* | i | 6 | i | i
Cc1cc(C)nc(NS(=O)(=O)c2ccc(NC(=O)C3COc4ccccc4O3)cc2)n1 (stereo unspecified) | 3 | -6.4* | i | 1 | 41%* | i
CC1CCC(NC(=O)c2ccc(CS(=O)(=O)Cc3ccccc3F)o2)CC1 (stereo unspecified) | 2 | -5.4* | i | 12 | 41%* | i
O=C(NC1CCCCC1)C(c1ccc2ncccc2c1)N(Cc1ccc2c(c1)OCO2)C(=O)c1ccc2c(c1)OCCO2 (stereo unspecified) | 31 | -14* | i | 21 | 30%* | i
COc1ccc(-c2nc(C=O)cs2)cc1 | 18 | -5.5* | i | 7 | 23%* | i
COc1ccc(-c2cc(C(=O)NCCCN3CCOCC3)c3cc(C(C)C)ccc3n2)cc1 | . | -7.4* | i | . | 50%* | i
O=[N+]([O-])c1cccc(CSc2nnc3ccccn23)c1 | 30 | i | i | 6 | 67%* | i
CCOC(=O)/C=C/C(=O)Nc1ccc(S(=O)(=O)Nc2c(C)cc(C)cc2C)cc1 | -59 | i | i | 28 | . | .
CS(=O)(=O)N1CCC(Cn2nc(-c3ccccc3)ccc2=O)CC1 | 4 | . | . | . | . | .
CC(C)=CCc1c(O)cc(C)oc1=O | -2 | . | . | 8 | . | .
O=C(c1cc(COc2ccc(F)cc2Cl)on1)N1CCC(c2ccncc2)CC1 | -58 | -6.5* | i | 15 | 56%* | i
O=[N+]([O-])c1ccc(Cl)c(S(=O)(=O)Nc2ccc(S(=O)(=O)N3CCOCC3)cc2)c1 | . | i | i | . | . | .
c1ccc(CN2CCC(Nc3nc(-c4ccccc4)nc4ccccc34)CC2)cc1 | -35 | -6.3* | i | 13 | i | i
O=C(NNc1ccc([N+](=O)[O-])cc1[N+](=O)[O-])c1ccco1 | . | -7.5* | i | . | 67%* | i
O=[N+]([O-])c1cccc(S(=O)(=O)NCc2ccncc2)c1 | . | i | i | . | . | .
Cc1nc2cc(N3CCC(C)CC3)c(NC(=O)C3CC3)cc2c(=O)n1Cc1ccccc1 | 34 | . | . | 12 | . | .
CCCc1cc(=O)[nH]c(SCc2cc(C(=O)OC)c(C)o2)n1 | 43 | -6* | i | 11 | i | i
Cn1c2ccccc2n2c(=O)n(CC(=O)N3CCOc4ccccc43)nc12 | -12 | . | . | 5 | . | .
CCC(=O)N1CCCc2cc(C(O)CN3CCC(O)(c4cccc(C)c4)CC3)ccc21 (stereo unspecified) | -29 | . | . | 3 | . | .
CCc1ccccc1-n1nnc(-c2ccccc2)n1 | . | -5.4* | i | . | i | i
Cc1cc(C)n(-c2nnc(NCc3ccc(Cl)cc3)nn2)n1 | -56 | i | i | 7 | . | .
CC(=O)SC(C[N+](=O)[O-])c1cn(C(C)=O)c2ccccc12 (stereo unspecified) | -9 | -5.5* | i | 81* | 67%* | i
Cc1cc(-c2ccccc2)c2c(n1)sc1c(O)cc(=O)[nH]c12 | 27 | i | i | 18 | . | .
Cc1ccc(SC(C)C(=O)Nc2ccccc2C(=O)N2CCOCC2)cc1 (stereo unspecified) | 7 | i | i | 3 | . | .
SMILES | EP2 modulator | CHT inh | CHT PAM | EP2 antag | CHT block conf | HEK293 MPD ctr
CCOC(=O)c1sc2nc3c(SCC(=O)O)cc(C(=O)c4ccccc4O)cn3c(=O)c2c1C | 54 | i | i | 1 | . | .
Cc1nnc(NC(=O)Cn2nc(C(F)(F)F)c3c2CCCC3)s1 | 11 | . | . | 11 | . | .
CCN1CCN(C(=O)C2=CC(c3ccc(C)cc3)=NS(=O)(=O)N2C)CC1 | . | -6.6* | i | . | i | i
COc1ccc(N2CCN(CC(=O)Nc3c(C)cc(C)cc3C)CC2)cc1 | -3 | -6.1* | i | 1 | 53%* | i
CCOc1ccc(Cc2nccc3cc(OCC)c(OCC)cc23)cc1OCC | 47 | . | . | 6 | . | .
CCCn1c(SCc2ccc(Cl)cc2)nc2c1c(=O)[nH]c(=O)n2C | 48 | i | i | 4 | . | .
c1ccc(C(c2ccccc2)N2CCN(Cc3nnnn3C3CCCC3)CC2)cc1 | 25 | -5.6* | i | 7 | i | i
O=C1NC2(CCN(C(=O)C3CC(=O)N(c4ccccc4F)C3)CC2)Nc2ccccc21 (stereo unspecified) | -2 | . | . | 8 | . | .
CSCc1ccc(C(=O)N2CCCC(Nc3ccc(F)cc3)C2)o1 (stereo unspecified) | . | -5.2* | i | . | i | i
Cn1c2ccc(F)cc2c2nc3ccccc3nc21 | . | i | i | . | . | .
CCCc1cc(NCc2ccccn2)n2c(nc3ccccc32)c1C#N | 7 | i | i | 5 | . | .
Cc1nccn1C[C@@H]1CCc2c(c3ccccc3n2C)C1=O | . | -5.7* | i | . | 12%* | i
O=C(Nc1nc2ccc(F)cc2s1)c1cccc(F)c1 | -27 | . | . | 15 | . | .
COC(=O)/C(=N/Nc1ccccc1)N1CCCc2ccccc21 | 17 | i | i | 6 | . | .
Cc1cc2c(cc3c(=O)n(CC(=O)N4CCCC4)nc(C)n32)s1 | 1 | . | . | . | . | .
COc1ccc(CNC(=O)Cn2nc(C)n3c(cc4ccsc43)c2=O)cc1 | -39 | . | . | . | . | .
O=c1cc(CNc2ccc(Br)cc2)nc2sccn12 | -30 | -5.4* | i | 4 | 59%* | i
O=c1[nH]c2ccc(S(=O)(=O)Nc3ccc(-c4ccccc4)cc3)cc2[nH]1 | -87 | . | . | 13 | . | .
Cc1cc2cc(CN(CC3COCCO3)S(=O)(=O)c3ccccc3F)c(=O)[nH]c2cc1C (stereo unspecified) | -32 | . | . | 28 | . | .
Oc1cccc(-n2nnnc2SCc2ccccc2F)c1 | . | -6.3* | i | . | 57%* | i
COc1ccc(Nc2nc(C)c(-c3ccccc3)s2)cc1 | -10 | -8.5* | i | 9 | i | i
O=c1oc2ccccc2c(O)c1Cc1cc(Cl)c2cccnc2c1O | -20 | -7.3* | i | 7 | 69%* | i
